# “And” between values parts separate entries of the source, which are not always exact repeats. Equal values may be shown once. The source made the active and inactive calls. Rule for the calls: active = hit-call score of the fitted dose curve at least 0.9, where 1 is the maximum; inactive = score below 0.9.
# Read-out: Intercellular Adhesion Molecule 1 (ICAM1), ICAM1 (gene 3383)
# Test: BSK_KF3CT_ICAM1: BioMAP Diversity Plus: KF3CT Assay for Intercellular Adhesion Molecule 1 (ICAM1) Biomarker Activity (AID 2283067)
# Conditions: primary human keratinocytes with fibroblasts; actives raise or lower the signal
# Protocol: BSK_KF3CT is a cell-based, multiplexed-readout assay that uses keratinocytes and foreskin fibroblasts, a human skin primary cell co-culture, with measurements taken at 24 hours after chemical dosing in a 96-well plate.BSK_KF3CT_ICAM1 is an assay component measured in the BSK_KF3CT assay. It measures ICAM-1 antibody related to regulation of gene expression using ELISA technology.Data from the assay component BSK_KF3CT_ICAM1 was analyzed into 1 assay endpoint. This assay endpoint, BSK_KF3CT_ICAM1, was analyzed with bidirectional fitting relative to DMSO as the negative control and baseline of activity. Using a type of binding reporter, gain or loss-of-signal activity can be used to understand changes in the signaling as they relate to the gene ICAM1. Furthermore, this assay endpoint can be referred to as a primary readout, because this assay has produced multiple assay endpoints where this one serves a signaling function. To generalize the intended target to other relatable targets, this assay endpoint is annotated to the cell adhesion molecules intended target family, where the subfamily is Immunoglobulin CAM.
# The levels of cell surface (or secreted, indicated by the prefix "s") biomarker endpoints were measured by ELISA. Overt cytotoxicity to cells in confluent adherent cultures (all systems other than the BT system) was assessed by measuring total protein levels using sulforhodamine B (SRB) staining in parallel cultures at the time of biomarker measurements, indicated as SRB endpoints. For proliferation assays for adherent cell types, individual cell types are cultured at sub-confluence and relative cell numbers quantified by SRB staining at time points optimized for each system (48 h: 3C and CASM3C systems; 72 h: BT and HDF3CGF systems; 96 h: SAg system). SRB was performed by staining cells with 0.1% SRB after fixation with 10% TCA and reading wells at 560 nm.Viability and proliferation of PBMC (T cells) was quantified by Alamar Blue reduction for the SAg and BT systems. For PBMC viability (referred to as PBMC Cytotoxicity within the assay endpoint names), cells were plated (75,000/well in a 96-well plate) and then chemical samples added for 1 h before addition of activators, SEB and TSST-1 (20 ng/mL final concentration each). Cells were incubated for 90 h. Then, Alamar Blue (20 uL/well) (Invitrogen, Cat DAL1100) was added for 6 h, and the plates were read with a fluorescence microplate reader at 546/580 nm (excitation/emission). For PBMC proliferation, cells were plated and activated as above but incubated for only 16 h prior to addition of Alamar Blue. Plates were read after 6 h.
SMILES,outcome,AC50
N#Cc1cc([N+](=O)[O-])ccc1N,inactive,
c1ccc2c(c1)Nc1ccccc1S2,inactive,
Cc1c([N+](=O)[O-])cc2c(c1[N+](=O)[O-])C(C)(C)CC2(C)C,inactive,
OCC(F)(F)OC(F)(F)C(F)(F)OC(F)(F)C(F)(F)OC(F)(F)F,,48.3 µM (active) and 46.3 µM (active)
CCOP(=S)(NC(C)C)Oc1ccccc1C(=O)OC(C)C (stereo not given),inactive,
CCOC(=O)c1ccccc1C(=O)OCC,inactive,
Cc1ccc2c(c1N)C(=O)c1ccccc1C2=O,inactive,
Nc1ccc2ccccc2c1,inactive,
O=[N+]([O-])c1ccc(Cl)c(Cl)c1,inactive,
O=[N+]([O-])c1ccccc1,inactive,
CCOP(=S)(OCC)SCn1nnc2ccccc2c1=O,inactive,
CCNc1nc(Cl)nc(NC(C)(C)C)n1,inactive,
Nc1ccc([N+](=O)[O-])cc1Cl,inactive,
OCC(F)(F)OC(F)(F)C(F)(F)OC(F)(F)CO,inactive,
CC(Cl)CN(C)C (stereo not given),inactive,
Nc1cc2c3c(c1)C(c1ccccc1)=N[C@@H](NC(=O)c1cccnc1)C(=O)N3CC2,inactive,
Cc1ccc(N)cc1N,inactive,
O=P(OCC(Br)CBr)(OCC(Br)CBr)OCC(Br)CBr (stereo not given),inactive,
N#Cc1c(-c2ccc(Cl)cc2)[nH]c(C(F)(F)F)c1Br,inactive,
CCOS(=O)(=O)OCC,inactive,

SMILES,outcome,AC50
CCN(CC)c1ccccc1,inactive,
C=CC(=O)OCC(F)(F)C(F)F,inactive,
CCOP(=S)(OCC)SCSCC,inactive,
O=C(O)C(Cl)Cl,inactive,
ClC(Cl)=C(c1ccc(Cl)cc1)c1ccccc1Cl,,5.72 µM (active)
NC(=O)C(F)(F)C(F)(F)F,inactive,
CC(C)(C)OOC(C)(C)C,inactive,
[N-]=[N+]=[N-],inactive,
CCCCc1ccccc1,inactive,
COP(=O)(O)OC,inactive,
FC(F)(F)C(F)(C(F)(F)F)C(F)(F)C(F)(F)CC1CO1 (stereo not given),inactive,
c1nc[nH]n1,inactive,
Cc1ccc(O)cc1C,inactive,
O=C(O)C1C(C(=O)O)C2(Cl)C(Cl)=C(Cl)C1(Cl)C2(Cl)Cl (stereo not given),inactive,
CC(Cl)(Cl)C(=O)O,inactive,
Nc1ccc(Cl)cc1,inactive,
CC(O)C(F)(F)C(F)(F)F (stereo not given),inactive,
CCCCN(CCCC)N=O,inactive,
O=c1ssc(Cl)c1Cl,,5.46 µM (active)
O=C(O)C=CC(F)(C(F)(F)F)C(F)(F)F,inactive,
